Source: PubChem BioAssay (National Center for Advancing Translational Sciences (NCATS))
Sampled rows, rich in hits. Any-hit rate of the full collection: about 2.1%.
D2 antag = HTS Assay for Allosteric Antagonists of the Human D2 Dopamine Receptor: Primary Screen for Antagonists; 340,000 compounds, 2% hits; HEK293 TREx D2 cells, calcium flux, dopamine EC80; inhibition, % at 10 µM; D(2) dopamine receptor (Homo sapiens), P14416; AID 485344, 2010; in the data active = inhibition above about 30%; inactive = below that, where a call was filed; also: 0% is about no effect
Target sequence (P14416 whole entry, looked up): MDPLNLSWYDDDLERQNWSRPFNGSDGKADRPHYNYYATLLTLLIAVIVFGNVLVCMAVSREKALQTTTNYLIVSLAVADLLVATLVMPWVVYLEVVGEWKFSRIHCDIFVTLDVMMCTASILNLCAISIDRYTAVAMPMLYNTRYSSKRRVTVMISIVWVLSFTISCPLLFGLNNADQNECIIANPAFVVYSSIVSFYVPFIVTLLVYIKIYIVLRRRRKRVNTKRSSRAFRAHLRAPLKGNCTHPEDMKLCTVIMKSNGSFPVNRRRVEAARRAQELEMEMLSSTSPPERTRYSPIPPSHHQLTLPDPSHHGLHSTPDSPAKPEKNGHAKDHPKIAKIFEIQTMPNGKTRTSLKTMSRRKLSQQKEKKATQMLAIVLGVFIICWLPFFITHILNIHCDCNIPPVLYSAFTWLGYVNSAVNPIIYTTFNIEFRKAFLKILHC
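Cells plated overnight at 30 C with tetracycline; no-wash calcium dye, 30–90 min RT; 10 s baseline; compound pinned; 180 s read; EC80 dopamine added; another 180 s read.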
LDHA block = qHTS assay for inhibitors of human lactate dehydrogenase; 480,000 compounds, 0.15% hits; purified LDHA, NADH/diaphorase-resazurin fluorescence; active compounds read low; L-lactate dehydrogenase A chain (Homo sapiens), P00338; activity change, % (values are at about 110 or 230 µM); AID 1347041, 2019; in the data active = activity change below about -30%; inconclusive = mostly about -25% to -30%;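 also: plate controls were DMSO wells for no effect and wells without enzyme for full effect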
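Human LDH5 (2 nM) was incubated with 0.06 mM NADH and 0.2 mM pyruvate for 5 min at room temperature in Tris pH 7.4. Remaining NADH was coupled through diaphorase/resazurin, and resorufin fluorescence was read at 0 and 20 min.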
D2 PAM-1 = Beta-Arrestin HTS for Positive Allosteric Modulators of the Human D2 Dopamine Receptor: Potentiators; DiscoveRx D2 beta-arrestin cells, luminescence, 90 min; 100% = 57 uM dopamine signal; potentiation, % (test concentration not listed); 360,000 compounds, 0.23% hits; AID 624464, 2012; in the data active = potentiation above about 50%; inconclusive = mostly about 30% to 49%
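D2 cells co-treated with compound plus 50 nM dopamine (EC20) for 90 min at 37 deg C to detect potentiation. Beta-arrestin recruitment was read as enzyme-fragment luminescence after 1 h at ambient temperature. Full response was set by 57 uM dopamine.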
D2 PAM-2 = HTS Assay for Positive Allosteric Modulators of the Human D2 Dopamine Receptor: Primary Screen for Potentiators. D(2) dopamine receptor (Homo sapiens), P14416. HEK293 T-REx D2, calcium flux, EC20 dopamine potentiation. potentiation, % at 10 µM. 340,000 compounds, 0.34% hits. AID 485347, 2010;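 active = potentiation over 3 SD above the plate norm, cut at about 30% in these data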; also: 0% is about no effect
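Calcium flux readout, no-wash dye, 1 read/s. Inducible HEK293 Trex D2 line, overnight 30 C. Compound alone 180 s (agonist flags), then EC20 dopamine, another 180 s to score potentiation.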
D2 ag-1 = Beta-Arrestin HTS for Positive Allosteric Modulators of the Human D2 Dopamine Receptor: Agonists | D(2) dopamine receptor (Homo sapiens), P14416 | DiscoveRx PathHunter D2 beta-arrestin, luminescence, 90 min; 100% = 57 uM dopamine signal | activation, % (test concentration not listed) | 360,000 compounds, 0.084% hits | AID 624465, 2012; in the data active = activation above about 40%; inconclusive = between about 15% and that limit
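DiscoveRx PathHunter D2 beta-arrestin cells (2,100/well) attached overnight, then compound-stimulated 90 min at 37 C in HBSS/10 mM HEPES/0.1% Tween-20 buffer; beta-galactosidase complementation read by luminescence after 1 h at ambient temperature. Dopamine 57 uM final (EC100) as control.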
D2 ag-2 = HTS Assay for Allosteric Agonists of the Human D2 Dopamine Receptor: Primary Screen for Agonists. HEK293 T-REx D2 cells, calcium flux agonist mode. activation, % at 2 µM. 340,000 compounds, 0.53% hits. AID 485358, 2010;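 active = activation over 3 SD above normal in the single-dose calcium agonist read, cut at about 30% in these data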; also: 0% is about no effect
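Agonism is scored from calcium flux in a force-coupled, inducible HEK293 cell line expressing D2, read kinetically for 180 s after compound addition against dopamine controls.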
Active calls of the source: *; u = inconclusive; x = not tested or not shown.

SMILES | D2 antag | LDHA block | D2 PAM-1 | D2 PAM-2 | D2 ag-1 | D2 ag-2
O=C(Nc1ccccc1C(=O)NC1CCCCC1)c1ccccc1 | -8 | -5 | -1 | 11 | -1 | -1
Fc1ccc(CNC(=S)NCCc2ccc(Cl)cc2)cc1 | x | 11 | x | x | x | x
CC(C)c1ccc(NC(=O)CCn2cnc3c2c(=O)n(C)c(=O)n3C)cc1 | x | -8 | x | x | x | x
CC(c1ccco1)N(C(=O)c1ccc(Cl)s1)c1ccccn1 (stereo not given) | -33 | -4 | 5 | -6 | 8 | 34*
CCOC(=O)c1c(NC(=O)COC(=O)c2ccc(Cl)nc2)sc(C(=O)N(C)C)c1C | x | -4 | -6 | x | -4 | x
O=C(CCC1CCCCC1)NCCN1C2=NC[C@@H](Cc3ccccc3)N2C[C@H]1Cc1ccc(O)cc1 | 51* | -3 | -31 | -24 | -4 | 0
COc1ccc(NC2=C(C(C)=O)C(c3ccc(N(C)C)cc3)C(C(C)=O)C(C)(O)C2)cc1 (stereo not given) | -1 | 4 | 51* | 1 | -4 | 0
Cc1c2c(nc3ccccc13)CCc1ccccc1-2 | x | 3 | x | x | x | x
CC(CNc1ccccc1O)C(=O)O (stereo not given) | -1 | 35 | 68* | 5 | u | 0
CC(C)CNC(=O)CCNC(=O)c1ccc(C(C)(C)C)cc1 | x | 2 | x | x | x | x
O=C(NCc1nc2ccccc2[nH]1)c1cccc(S(=O)(=O)N2CCOCC2)c1 | 38* | 0 | -9 | -2 | -3 | 0
Cc1cccc(NC(=S)NNC(=O)CCn2cc(C)cn2)c1 | -7 | -3 | -25 | 45* | -2 | 0
Cc1cccc(NS(=O)(=O)c2ccc(C(C)(C)C)cc2)n1 | 0 | -16 | -1 | -6 | 7 | 0
O=C(/C(Cl)=C/NCc1ccccn1)C(F)(F)F | x | 7 | x | x | x | x
O=C(Nc1cc(F)ccc1F)c1cc(-c2ccco2)nc2ccccc12 | x | -1 | x | x | x | x
CN(C)Cc1ccccc1CNC(=O)c1cccc(S(=O)(=O)Nc2ccc3c(c2)OCO3)c1 | x | 10 | -43 | x | -2 | x
CCN(C/C=C/c1ccccc1OC)Cc1ccccc1 | 80* | -14 | -26 | -30 | 1 | 0
O=C(CC1NCCN(Cc2ccccc2)C1=O)Nc1ccc(Cl)cc1 (stereo not given) | -4 | -3 | -6 | 1 | -4 | -2
Cc1ccc2[nH]c(C(=O)NCc3ccccc3)cc2c1 | x | 0 | x | x | x | x
O=C(COc1ccc(Br)cc1)NCCCNC(=O)c1ccncc1 | -7 | -3 | -4 | 1 | 5 | 0
Clc1nssc1=Nc1ccc(Br)cc1 | 1 | -9 | -7 | 19 | -2 | 12
O=C(Nc1ccnn1C1CCN(Cc2ccccc2OCCO)CC1)c1cccc(F)c1 | 40* | 0 | -33 | -13 | 0 | 1
Cc1nc2c3ccccc3n(CCN3CCCCC3)c2s1 | 40* | x | x | 4 | x | -1
N#CCC(=N)N1CCN(c2ccccc2)CC1 | -19 | 2 | -22 | -8 | 0 | 15
COc1cc(C=O)cc(Br)c1OCc1cccc(C)c1 | x | 3 | x | x | x | x
SMILES | D2 antag | LDHA block | D2 PAM-1 | D2 PAM-2 | D2 ag-1 | D2 ag-2
CCCn1c(SCC(=O)Nc2nnc(CC)s2)nnc1-c1ccco1 | 7 | 0 | 29 | 38* | -1 | 0
N/C(=N\OC(=O)c1ccc(F)cc1)c1cccc([N+](=O)[O-])c1 | -1 | -12 | 65* | 3 | u | 0
COc1ccccc1CCN1CCCC(CN(C)C(=O)c2ccco2)C1 (stereo not given) | 4 | -1 | -27 | -11 | -2 | 0
COc1cc(-c2cc(C(=O)Nc3ccccc3N3CCOCC3)c3ccccc3n2)cc(OC)c1OC | -24 | 3 | 24 | 33* | -5 | 0
COc1ccc(C(=O)CSc2nc3cccnc3n2C)cc1 | -14 | -4 | 1 | 11 | -3 | 0
CCCCn1c(=O)c(Cc2ccccc2)c(O)c2ccccc21 | -15 | -6 | 5 | 31* | -4 | 0
N#CNC(=O)c1ccc(-n2cccc2/C=C2\NC(=O)N(CC(=O)Nc3cccc(F)c3)C2=O)cc1 | x | -14 | x | x | x | x
CCOC(=O)/C(C#N)=C/C=C1\C=Cc2ccccc2N1CC | -4 | 0 | -10 | -8 | -4 | 3
O=c1c2ccccc2[nH]c(=S)n1CCCN1CCN(C2CCCCC2)CC1 | 82* | -4 | -31 | -24 | 2 | 0
Cc1nc2oc3ccccc3c(=O)c2c(=O)n1Cc1ccccc1 | 31* | -4 | -4 | -9 | -1 | 1
Cc1ccc(NC(=O)c2c3c(nc4ccccc24)CCCC3)cc1Cl | x | 3 | x | x | x | x
Cc1nnc(SCC(=O)Nc2nccs2)s1 | 34* | -4 | 7 | 10 | 0 | -1
CN1CCN(c2cc(-c3ccccc3)nc3cc(-c4ccc(F)cc4)nn23)CC1 | 54* | -1 | -38 | -21 | -3 | 0
CN(C)C(CNC(=O)c1ccc(-c2ccccc2)cc1)c1ccccc1 (stereo not given) | 31* | -1 | -19 | 0 | 0 | 0
Cc1cc(Cl)ccc1OCC(=O)NNC(=O)CCOc1ccccc1 | 31* | -3 | -3 | 4 | -1 | -1
CC(C)c1ccccc1NC(=S)N1CCN(Cc2ccc3c(c2)OCO3)CC1 | 33* | -3 | -15 | -23 | -4 | 2
CC(=O)Nc1c(C)noc1/C=C\c1ccc(S(=O)(=O)Nc2ccc(C)cc2)cc1 | x | -9 | x | x | x | x
COc1ccc(CCNC(=O)c2ccc3nc(N4CCOCC4)sc3c2)cc1OC | 12 | -16 | 5 | 4 | -4 | 0
CC(=O)Nc1ccc(NC2=C(Cl)C(=O)c3ccccc3C2=O)cc1 | -4 | 35 | 20 | 7 | u | 0
CCCCn1c(N)c(N(CCC(C)C)C(=O)c2cccc(N3C(=O)c4ccccc4C3=O)c2)c(=O)[nH]c1=O | x | -12 | -11 | x | -1 | x
O=[N+]([O-])c1ccccc1OCCCN1CCc2ccccc2C1 | 75* | -4 | -26 | -9 | 5 | 0
CC[n+]1ccc(C[n+]2ccccc2)c2ccccc21 | -1 | -40* | -5 | 0 | 2 | 2
CC(C)c1nnc(NC(=O)CC23CC4CC(CC(C4)C2)C3)s1 | 36* | -11 | -2 | 2 | -7 | 4
